Hck Nef HTS – inhibitors of Nef-activated human Hck kinase, primary screen, biochemical, Z-Lyte FRET, 384-well, Hck-YEEI | 220,000 compounds, 0.68% hits | AID 463187, 2010 | Tyrosine-protein kinase HCK (Homo sapiens), P08631 | inhibition, % at 20 µM | Recombinant Hck-YEEI plus Nef, Z-Lyte FRET kinase assay;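 active = Hck-Nef kinase inhibition above about 50%, limit read from the data; inactive = inhibition below that limit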;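 note: 0% = DMSO with Hck plus Nef and 100% = Hck alone without Nef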
Mcl1-Noxa inh – Mcl-1/Noxa binding inhibitors, primary screen, biochemical, TR-FRET, 1536-well | Induced myeloid leukemia cell differentiation protein Mcl-1 (Homo sapiens), Q07820 | TR-FRET Mcl-1/Noxa peptide binding, 2 h | inhibition, % at 21.7 µM | 220,000 compounds, 1.5% hits;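 active = compounds that cut the protein-peptide binding signal by more than 50% relative to plate controls in a single-dose test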;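 note: His-tagged Mcl-1 with rhodamine Noxa BH3 peptide and terbium anti-His antibody; 0% = Mcl-1 plus Noxa peptide wells and 100% = peptide-only wells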
Target sequence (Q07820 whole entry, looked up): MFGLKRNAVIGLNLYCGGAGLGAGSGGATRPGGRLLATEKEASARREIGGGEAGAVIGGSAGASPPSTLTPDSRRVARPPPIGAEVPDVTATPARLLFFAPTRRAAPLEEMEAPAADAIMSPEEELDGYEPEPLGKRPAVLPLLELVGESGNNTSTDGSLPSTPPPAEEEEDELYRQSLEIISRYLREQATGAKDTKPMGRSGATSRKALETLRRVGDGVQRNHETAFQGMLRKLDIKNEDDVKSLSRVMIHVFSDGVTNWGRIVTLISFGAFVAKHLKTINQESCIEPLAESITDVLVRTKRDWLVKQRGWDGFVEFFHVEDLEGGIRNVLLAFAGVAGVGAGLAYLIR
eIF4E 4G PPI – eIF4E–eIF4G protein interaction inhibitors, primary screen, biochemical, uHTS, TR-FRET, eIF4GI fragment; Eukaryotic translation initiation factor 4E (Mus musculus) + Eukaryotic translation …; TR-FRET eIF4E-eIF4GI(517-606) binding, 2 h; inhibition, % at 21.7 µM; 220,000 compounds, 0.37% hits; AID 782, 2007;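 active = inhibition above about 30%, limit read from the data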;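 note: 0% = full FRET control wells and 100% = background wells lacking eIF4GI fragment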
Mcl-1 Bim block – inhibitors of Bim peptide binding to Mcl-1, primary screen, biochemical, bead-based flow cytometry, multiplex; 190,000 compounds, 0.1% hits; inhibition, % at 10 µM; Bim peptide-Mcl-1 binding; in the data active = inhibition above about 40%;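 note: 0% = no compound tracer wells and 100% = peptide blocker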
14-3-3 Bad PPI – inhibitors of 14-3-3 zeta/Bad binding, primary screen, biochemical, TR-FRET, bovine 14-3-3 zeta. inhibition, % at 21.7 µM. AID 781, 2007. 220,000 compounds, 0.71% hits. 14-3-3 protein zeta/delta (Bos taurus), P63103. TR-FRET 14-3-3zeta/Dy647-pBad peptide displacement, 1 h;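 active = inhibition above about 70%, limit read from the data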;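 note: 0% = full 14-3-3 plus peptide FRET controls and 100% = background without 14-3-3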
Target sequence (P63103 whole entry, looked up): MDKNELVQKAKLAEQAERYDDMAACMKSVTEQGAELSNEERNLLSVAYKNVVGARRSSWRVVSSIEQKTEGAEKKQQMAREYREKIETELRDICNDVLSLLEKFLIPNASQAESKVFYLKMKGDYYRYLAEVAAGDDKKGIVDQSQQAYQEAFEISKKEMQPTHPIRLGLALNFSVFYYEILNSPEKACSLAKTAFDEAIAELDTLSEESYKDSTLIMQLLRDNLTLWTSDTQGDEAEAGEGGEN
Mcl1-Bid inh – Mcl-1/Bid binding inhibitors, primary screen, biochemical, TR-FRET, 1536-well; Induced myeloid leukemia cell differentiation protein Mcl-1 (Homo sapiens), Q07820; TR-FRET Mcl-1/Bid-Dy647 peptide binding; inhibition, % at 21.7 µM; 220,000 compounds, 0.97% hits; AID 1021, 2008;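 active = compounds that cut the binding signal by more than half at the single screening dose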;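 note: His-tagged Mcl-1 with europium anti-His antibody binding Bid BH3 peptide; 0% = Mcl-1 plus peptide wells and 100% = peptide-only wells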
Numbers without * were called inactive; [ ] = remark or other dose. This is a sample that favours compounds with a hit; in the whole collection about 3.5% have one here.

What do the screens show for `CC(C)(C)C(=O)Nc1ccc(N2CCCC2)cc1`?
Hck Nef HTS: -3; Mcl1-Noxa inh: 56*; eIF4E 4G PPI: 12; Mcl-1 Bim block: -1; 14-3-3 Bad PPI: -3; Mcl1-Bid inh: -55

How did CCOc1ccccc1-c1c2cc(O)c(=O)cc-2oc2cc(O)c(O)cc12 do in these assays?
Hck Nef HTS: 2; Mcl1-Noxa inh: 59*; eIF4E 4G PPI: 13; Mcl-1 Bim block: 1; 14-3-3 Bad PPI: 1; Mcl1-Bid inh: -25

What do the screens show for `Oc1ccc(C2=NNC(=NCc3ccc4c(c3)OCO4)SC2)c(O)c1`?
Hck Nef HTS: 17; Mcl1-Noxa inh: 39; eIF4E 4G PPI: -1; Mcl-1 Bim block: -4; 14-3-3 Bad PPI: -8; Mcl1-Bid inh: -25

What do the screens show for `COc1ccc(C(CC(=O)N2CCN(c3ccccc3)CC2)c2c(OC)cc(OC)c3c(-c4ccccc4)cc(=O)oc23)cc1` (stereo not drawn)?
Hck Nef HTS: 24; Mcl1-Noxa inh: 3; eIF4E 4G PPI: 4; 14-3-3 Bad PPI: 4; Mcl1-Bid inh: -49

What do the screens show for `Cc1ccc(/C=C/C(=O)NCc2cccs2)o1`?
Hck Nef HTS: 24; Mcl1-Noxa inh: 6; eIF4E 4G PPI: 6; Mcl-1 Bim block: 1; 14-3-3 Bad PPI: -11; Mcl1-Bid inh: -14

What do the screens show for `CC1=C(C(=O)NCc2ccccc2)C(c2cccs2)NC(=S)N1` (stereo not drawn)?
Hck Nef HTS: 1; Mcl1-Noxa inh: 1; eIF4E 4G PPI: 2; Mcl-1 Bim block: -2; 14-3-3 Bad PPI: -5; Mcl1-Bid inh: -8

How did CCOC(=O)C1CCCCN1Cc1cc(Cl)ccc1O (stereo not drawn) do in these assays?
Hck Nef HTS: 0; Mcl1-Noxa inh: 12; Mcl-1 Bim block: 1; Mcl1-Bid inh: -47

What do the screens show for `O=C(C1CCCN(Cc2ccc3c(c2)OCO3)C1)N1CCCC1` (stereo not drawn)?
Hck Nef HTS: -1; Mcl1-Noxa inh: 17; eIF4E 4G PPI: -3; Mcl-1 Bim block: -1; 14-3-3 Bad PPI: 11; Mcl1-Bid inh: 28

How did C=CCn1c(SCC(=O)c2ccc(O)c(O)c2)nnc1-c1cccnc1 do in these assays?
Hck Nef HTS: 26; Mcl1-Noxa inh: 58*; eIF4E 4G PPI: 9; 14-3-3 Bad PPI: 41; Mcl1-Bid inh: -36

How did COc1ccc(-n2c(SCc3ccc([N+](=O)[O-])cc3)nnc2-c2ccc(C)cc2)cc1 do in these assays?
Hck Nef HTS: -4; Mcl1-Noxa inh: 25; eIF4E 4G PPI: 1; Mcl-1 Bim block: 10; 14-3-3 Bad PPI: 92*[fluorescence artefact?]; Mcl1-Bid inh: 2

Results for Cc1ccsc1/C=N/NC(=O)C1CC(=O)N(c2ccccc2)C1 (stereo not drawn) ?
Hck Nef HTS: 3; Mcl1-Noxa inh: -10; eIF4E 4G PPI: 6; Mcl-1 Bim block: -3; 14-3-3 Bad PPI: 5; Mcl1-Bid inh: -21

What do the screens show for `O=C(Cn1nc(-c2ccccc2)ccc1=O)Nc1ccc(-n2cnnn2)cc1`?
Hck Nef HTS: 11; Mcl1-Noxa inh: 15; eIF4E 4G PPI: 2; 14-3-3 Bad PPI: 7; Mcl1-Bid inh: -17

How did Oc1ccc(C(c2nnnn2C2CCCC2)N2CCc3ccccc3C2)cc1 (stereo not drawn) do in these assays?
Hck Nef HTS: 3; Mcl1-Noxa inh: 25; eIF4E 4G PPI: 3; Mcl-1 Bim block: 1; 14-3-3 Bad PPI: 76*; Mcl1-Bid inh: -11

What do the screens show for `Cc1ccc(Nc2nc(-c3ccc(S(=O)(=O)N4CCCC4)cc3)cs2)cc1C`?
Hck Nef HTS: 1; Mcl1-Noxa inh: 10; eIF4E 4G PPI: -11; Mcl-1 Bim block: 0; 14-3-3 Bad PPI: 86*; Mcl1-Bid inh: -29

What do the screens show for `CCOC(=O)c1c(C)[nH]c2cc(Br)c(O)cc12`?
Hck Nef HTS: 6; Mcl1-Noxa inh: 22; eIF4E 4G PPI: -4; Mcl-1 Bim block: -2; 14-3-3 Bad PPI: -10; Mcl1-Bid inh: -26

How did O=C(CN1C(=O)S/C(=C\C=C\c2ccccc2)C1=O)N1CCOCC1 do in these assays?
Hck Nef HTS: 25; Mcl1-Noxa inh: 4; eIF4E 4G PPI: -3; 14-3-3 Bad PPI: -4; Mcl1-Bid inh: -12

Results for Nc1nc(COc2ccccc2C=O)nc(Nc2ccccc2)n1 ?
Hck Nef HTS: 22; Mcl1-Noxa inh: 4; eIF4E 4G PPI: 97*; 14-3-3 Bad PPI: 9; Mcl1-Bid inh: 10

How did CN(C)c1ccnc2sc(C(N)=O)c(N)c12 do in these assays?
Hck Nef HTS: 4; Mcl1-Noxa inh: -2; eIF4E 4G PPI: 5; Mcl-1 Bim block: 0; 14-3-3 Bad PPI: 5; Mcl1-Bid inh: 97*

What do the screens show for `COc1cc(/C=C/C(=O)OCC(=O)NC(=O)NC(C)C)ccc1O`?
Hck Nef HTS: 3; Mcl1-Noxa inh: -8; eIF4E 4G PPI: 5; 14-3-3 Bad PPI: -7; Mcl1-Bid inh: -55

What do the screens show for `CCOC(=O)c1[nH]c(C(=O)O)c(OC(=O)CC)c1C`?
Hck Nef HTS: 1; Mcl1-Noxa inh: 15; eIF4E 4G PPI: 2; 14-3-3 Bad PPI: -7; Mcl1-Bid inh: 2

Results for O=C(Cn1c(-c2ccccc2)noc1=O)N1CCC(Cc2ccccc2)CC1 ?
Hck Nef HTS: -11; Mcl1-Noxa inh: 15; eIF4E 4G PPI: 4; Mcl-1 Bim block: 40*; 14-3-3 Bad PPI: -3; Mcl1-Bid inh: 10

Results for CC(C)(C)c1cc(C(=O)O)n(Cc2ccc(Cl)cc2Cl)n1 ?
Hck Nef HTS: -8; Mcl1-Noxa inh: 9; eIF4E 4G PPI: 3; 14-3-3 Bad PPI: 4; Mcl1-Bid inh: -3

What do the screens show for `Cc1ccc(C(=O)OCC(=O)Nc2ccc3c(c2)OCO3)cc1S(=O)(=O)N1CCOCC1`?
Hck Nef HTS: 0; Mcl1-Noxa inh: 11; eIF4E 4G PPI: -11; Mcl-1 Bim block: -3; 14-3-3 Bad PPI: 30; Mcl1-Bid inh: -44

Results for CC(C)(C)NC(=O)NC(=O)CN1CCN(c2cccc(Cl)c2)CC1 ?
Hck Nef HTS: 16; Mcl1-Noxa inh: -10; eIF4E 4G PPI: 85*; 14-3-3 Bad PPI: -3; Mcl1-Bid inh: -58

How did Nc1ccc(C(=O)OCC(=O)Nc2ccc3c(c2)OCO3)cc1[N+](=O)[O-] do in these assays?
Hck Nef HTS: 4; Mcl1-Noxa inh: 52*; eIF4E 4G PPI: 3; Mcl-1 Bim block: 0; 14-3-3 Bad PPI: 11; Mcl1-Bid inh: -33
